Experimental data published in PubChem BioAssay (EPA / NIEHS).
Inconclusive results are not listed. Calls of active or inactive are those of the source. The calls were made as follows, unless noted: active = hit-call score of the fitted dose curve at least 0.9, where 1 is the maximum; inconclusive = response in the unintended direction; inactive = score below 0.9.

Legend:
[1] = ATG_TAL_CIS: Attagene CIS-FACTORIAL HepG2 Assay for human TAL Basal Promoter (AID 2282966; active = hit-call score of the fitted dose curve at least 0.9, where 1 is the maximum; inactive = score below 0.9;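 also: background control endpoint measuring basal TAL promoter reporter mRNA not a specific factor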); conditions: HepG2 Attagene cis-factorial TAL promoter reporter; actives raise or lower the signal
Procedure, shortened: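 Endogenous transcription-factor activity is sensed in HepG2 cells through transfected cis-promoter reporter constructs. After 24 h dosing, reporter transcripts are quantified by RT-PCR and capillary electrophoresis. Gain or loss of signal is fitted relative to DMSO.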

[2] = ATG_TGFb_CIS: Attagene CIS-FACTORIAL HepG2 Assay for human Transforming Growth Factor (TGF) (AID 2282967; active = hit-call score of the fitted dose curve at least 0.9, where 1 is the maximum; inactive = score below 0.9); conditions: HepG2 Attagene CIS TGFb reporter, mRNA transcription; actives raise or lower the signal
Procedure, shortened: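 Transient MRTU transfection of HepG2 (FuGene 6). Dose 24 h. TriZol RNA, oligo(dT) RT, PCR, 6-FAM primer extension, HpaI cut, CE. Bidirectional fit, DMSO = baseline.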

[3] = ATG_VDRE_CIS: Attagene CIS-FACTORIAL HepG2 Assay for human Vitamin D Receptor Element (VDRE) (AID 2282968; active = hit-call score of the fitted dose curve at least 0.9, where 1 is the maximum; inactive = score below 0.9); conditions: HepG2 VDRE cis-reporter transcription, actives raise or lower the signal
Procedure, shortened: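 Compounds were applied for 24 h to HepG2 cells transfected with promoter-regulated reporter units. Total RNA was reverse-transcribed, and reporter amplicons were fluorescently labelled and sized by capillary electrophoresis.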

[4] = target: Nuclear receptor subfamily 1 group I member 3 (Homo sapiens) (UniProt Q14994); test: ATG_CAR_TRANS: Attagene TRANS-FACTORIAL HepG2 Assay for human Constitutive Androstane Receptor (CAR) (AID 2282969); conditions: HepG2 Attagene TRANS-FACTORIAL CAR reporter;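 also: activators raise reporter mRNA above DMSO so AC50 marks induction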
Procedure, shortened: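 Transiently transfected HepG2, multiplex TRANS reporters (CAR-Gal4 chimera driving GAL4-UAS reporter). 24 h dosing. Readout: reporter transcript by RT-PCR + capillary electrophoresis, fluorescence intensity; positive direction vs DMSO.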

[5] = target: Estrogen receptor (Homo sapiens) (UniProt P03372); test: ATG_ERa_TRANS: Attagene TRANS-FACTORIAL HepG2 Assay for human Estrogen Receptor alpha (ERa) (AID 2282970); conditions: HepG2 Attagene TRANS ERa GAL4 reporter, mRNA
Procedure, shortened: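 Transfected HepG2 cells carrying GAL4-UAS-driven reporter units were dosed for 24 hours. Total RNA was reverse-transcribed, reporter sequences PCR-amplified, FAM-labelled, HpaI-digested and resolved by capillary electrophoresis. Increases over DMSO control defined activity.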

[6] = target: X-box-binding protein 1 (Homo sapiens) (UniProt P17861); test: ATG_Xbp1_CIS: Attagene CIS-FACTORIAL HepG2 Assay for human X-box Binding Protein 1 (XBP1) (AID 2282972; active = hit-call score of the fitted dose curve at least 0.9, where 1 is the maximum; inactive = score below 0.9); conditions: HepG2 XBP1 cis-element reporter, Attagene multiplex; actives raise or lower the signal
Procedure, shortened: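 Human hepatoma HepG2, cis-element reporter system, 24 h treatment; mRNA quantified by RT-PCR/CE fluorescence; fit relative to DMSO.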

[7] = ATG_M_19_TRANS: Attagene TRANS-FACTORIAL HepG2 Assay for M19 Transcription Factor (Internal Marker) (AID 2282974); conditions: HepG2 Attagene TRANS-FACTORIAL M19 internal marker reporter
Procedure, shortened: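 Transfected HepG2 (GAL4-UAS MRTUs), 24 h compound, TriZol RNA, DNase-treated RT, reporter PCR, FAM label, HpaI digest, CE fluorescence; gain vs DMSO.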

[8] = ATG_GAL4_TRANS: Attagene TRANS-FACTORIAL HepG2 Assay for GAL4 (Internal Marker) (AID 2282976); conditions: HepG2 Attagene TRANS GAL4 internal marker reporter
Procedure, shortened: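 Fluorescence from capillary electrophoresis of labelled RT-PCR products quantifies reporter mRNA induction after 24 h dosing of HepG2 cells carrying transfected GAL4-UAS reporter transcription units. Vehicle DMSO serves as baseline.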

[9] = target: Oxysterols receptor LXR-alpha (Homo sapiens) (UniProt Q13133); test: ATG_LXRa_TRANS: Attagene TRANS-FACTORIAL HepG2 Assay for human Liver X Receptor alpha (LXRa) (AID 2282980); conditions: HepG2 Attagene TRANS reporter, LXRa transactivation
Procedure, shortened: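 Transient HepG2 transfectants, 24 h dosing, RT-PCR/CE mRNA reporter quantitation; gain-of-signal vs DMSO.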

[10] = target: Oxysterols receptor LXR-beta (Homo sapiens) (UniProt P55055); test: ATG_LXRb_TRANS: Attagene TRANS-FACTORIAL HepG2 Assay for human Liver X Receptor beta (LXRb) (AID 2282981); conditions: HepG2 Attagene TRANS GAL4-LXRb reporter, mRNA
Procedure, shortened: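 Multiplexed reporter assay, HepG2, 24 h dosing. Fluorescence of labelled RT-PCR products after capillary electrophoresis gives transcript level; positive fitting direction relative to DMSO.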

[11] = target: Hepatocyte nuclear factor 4-alpha (Homo sapiens) (UniProt P41235); test: ATG_HNF4a_TRANS: Attagene TRANS-FACTORIAL HepG2 Assay for human Hepatocyte Nuclear Factor 4 alpha (HNF4a) (AID 2282982); conditions: HepG2 HNF4a transactivation reporter, mRNA readout
Procedure, shortened: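 Endpoint reflects transcriptional activation of a GAL4-UAS reporter by an HNF4a-GAL4 chimera in transfected HepG2 cells, 24 h post-dosing. Fluorescence from RT-PCR products separated by capillary electrophoresis; DMSO baseline.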

[12] = ATG_M_06_TRANS: Attagene TRANS-FACTORIAL HepG2 Assay for M06 Transcription Factor (Internal Marker) (AID 2282983); conditions: HepG2 Attagene TRANS M06 internal marker reporter
Procedure, shortened: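 Human liver HepG2 cells bearing transiently transfected chimeric NR-GAL4 reporter units were treated with chemicals for 24 h. Total RNA was reverse-transcribed, reporter sequences amplified and labelled, then quantified by capillary electrophoresis. Activity was fitted upward relative to DMSO.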

[13] = ATG_M_32_TRANS: Attagene TRANS-FACTORIAL HepG2 Assay for M32 Transcription Factor (Internal Marker) (AID 2282984); conditions: HepG2 Attagene TRANS M32 internal marker reporter;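 also: transcript level of a background control reporter unit measured by RT-PCR and capillary electrophoresis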
Procedure, shortened: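 Internal-marker readout from a multiplexed transcription reporter panel. HepG2 cells were transfected with GAL4-UAS reporter units, treated 24 hours, and reporter transcript levels determined by fluorescence after RT-PCR and capillary separation.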

[14] = target: Nuclear receptor subfamily 4 group A member 2 (Homo sapiens) (UniProt P43354); test: ATG_NURR1_TRANS: Attagene TRANS-FACTORIAL HepG2 Assay for human Nuclear Receptor Related Protein 1 (NURR1) (AID 2282985); conditions: HepG2 Attagene TRANS reporter, mRNA readout
Procedure, shortened: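 Endpoint: reporter mRNA increase relative to DMSO. HepG2 cells transfected with reporter units, treated 24 h; RNA processed by RT-PCR, labelling, HpaI digestion and capillary electrophoresis.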

[15] = target: Transcriptional activator Myb (Homo sapiens) (UniProt P10242); test: ATG_Myb_CIS: Attagene CIS-FACTORIAL HepG2 Assay for human Myeloblastosis (Myb) Proto-Oncogene Transcription Factor (AID 2282986; active = hit-call score of the fitted dose curve at least 0.9, where 1 is the maximum; inactive = score below 0.9); conditions: HepG2 Attagene CIS-FACTORIAL Myb reporter transcription; actives raise or lower the signal
Procedure, shortened: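 After 24 h of compound dosing, total RNA from transfected HepG2 cells is reverse-transcribed and the reporter sequences amplified, labeled and separated by capillary electrophoresis. Values come from bidirectional fitting against DMSO.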

[16] = target: Nuclear respiratory factor 1 (Homo sapiens) (UniProt Q16656); test: ATG_NRF1_CIS: Attagene CIS-FACTORIAL HepG2 Assay for human Nuclear Respiratory Factor 1 (NRF1) Orphan Gene (AID 2282987; active = hit-call score of the fitted dose curve at least 0.9, where 1 is the maximum; inactive = score below 0.9); conditions: HepG2 NRF1 cis-element reporter, Attagene multiplex; actives raise or lower the signal
Procedure, shortened: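 Measured: fluorescent reporter-specific RT-PCR products from transfected HepG2 cells, separated by capillary electrophoresis. Exposure lasted 24 h. Analysis used bidirectional curve fitting with DMSO as negative control.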

[17] = target: Steroid hormone receptor ERR1 (Homo sapiens) (UniProt P11474); test: ATG_ERRa_TRANS: Attagene TRANS-FACTORIAL HepG2 Assay for human Estrogen-Related Receptor alpha (ERRa) (AID 2282971); conditions: HepG2 Attagene TRANS reporter, ERRa transactivation
Procedure, shortened: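 HepG2 cells were transiently transfected with multiple GAL4-UAS reporter units, then dosed with compound for 24 h. Total RNA was reverse-transcribed, reporter cDNA PCR-amplified and fluorescently labelled, and fragments resolved by capillary electrophoresis; induction was compared with DMSO.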

[18] = target: Estrogen-related receptor gamma (Homo sapiens) (UniProt P62508); test: ATG_ERRg_TRANS: Attagene TRANS-FACTORIAL HepG2 Assay for human Estrogen-Related Receptor gamma (ERRg) (AID 2282977); conditions: HepG2 Attagene TRANS reporter, ERRg transactivation;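 also: hits increase reporter signal over DMSO so potencies reflect activators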
Procedure, shortened: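 Induction of reporter transcripts through a chimeric NR-Gal4 protein is quantified in transfected human HepG2 liver cells after 24 h chemical exposure, using RT-PCR with capillary electrophoresis detection and DMSO as baseline.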

[19] = target: Bile acid receptor (Homo sapiens) (UniProt Q96RI1); test: ATG_FXR_TRANS: Attagene TRANS-FACTORIAL HepG2 Assay for Farnesoid X Receptor (FXR) (AID 2282979); conditions: HepG2 Attagene TRANS FXR-GAL4 reporter transcription;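 also: hits raise reporter mRNA above DMSO so AC50 marks FXR activation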
Procedure, shortened: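 Chimeric FXR-GAL4 activity in transiently transfected human HepG2 liver cells is scored as induction of reporter mRNA after 24 h of dosing. Detection uses RT-PCR with fluorescent labelling and capillary electrophoresis, with DMSO serving as baseline.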

[20] = target: Glucocorticoid receptor (Homo sapiens) (UniProt P04150); test: ATG_GR_TRANS: Attagene TRANS-FACTORIAL HepG2 Assay for human Glucocorticoid Receptor (GR) (AID 2282978); conditions: HepG2 Attagene TRANS GR reporter, mRNA transcription;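 also: activators score as hits since higher reporter transcript over DMSO is fitted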
Procedure, shortened: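 After 24 h incubation with test chemical, transfected HepG2 cells were lysed for RNA; reporter cDNA was amplified, FAM-labelled, HpaI-digested and sized on a capillary analyser. Signal gain relative to DMSO was scored.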

Measured: outcome

Sequence of Estrogen receptor (Homo sapiens) (P03372 whole entry, looked up, the tested form may be a part): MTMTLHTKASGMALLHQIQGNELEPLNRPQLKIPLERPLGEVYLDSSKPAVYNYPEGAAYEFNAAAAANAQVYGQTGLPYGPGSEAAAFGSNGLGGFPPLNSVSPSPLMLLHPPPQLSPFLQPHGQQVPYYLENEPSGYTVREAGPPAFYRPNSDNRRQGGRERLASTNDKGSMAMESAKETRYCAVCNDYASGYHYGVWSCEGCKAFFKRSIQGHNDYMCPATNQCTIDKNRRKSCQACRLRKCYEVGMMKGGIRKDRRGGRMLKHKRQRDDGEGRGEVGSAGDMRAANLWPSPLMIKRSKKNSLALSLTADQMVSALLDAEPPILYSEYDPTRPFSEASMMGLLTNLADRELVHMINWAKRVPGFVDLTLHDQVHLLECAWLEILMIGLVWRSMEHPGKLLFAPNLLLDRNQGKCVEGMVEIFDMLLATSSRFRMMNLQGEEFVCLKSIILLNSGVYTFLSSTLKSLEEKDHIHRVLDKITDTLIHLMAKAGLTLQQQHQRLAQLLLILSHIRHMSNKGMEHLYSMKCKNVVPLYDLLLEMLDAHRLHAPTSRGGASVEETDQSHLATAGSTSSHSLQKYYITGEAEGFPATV
Sequence of Hepatocyte nuclear factor 4-alpha (Homo sapiens) (P41235 whole entry, looked up, the tested form may be a part): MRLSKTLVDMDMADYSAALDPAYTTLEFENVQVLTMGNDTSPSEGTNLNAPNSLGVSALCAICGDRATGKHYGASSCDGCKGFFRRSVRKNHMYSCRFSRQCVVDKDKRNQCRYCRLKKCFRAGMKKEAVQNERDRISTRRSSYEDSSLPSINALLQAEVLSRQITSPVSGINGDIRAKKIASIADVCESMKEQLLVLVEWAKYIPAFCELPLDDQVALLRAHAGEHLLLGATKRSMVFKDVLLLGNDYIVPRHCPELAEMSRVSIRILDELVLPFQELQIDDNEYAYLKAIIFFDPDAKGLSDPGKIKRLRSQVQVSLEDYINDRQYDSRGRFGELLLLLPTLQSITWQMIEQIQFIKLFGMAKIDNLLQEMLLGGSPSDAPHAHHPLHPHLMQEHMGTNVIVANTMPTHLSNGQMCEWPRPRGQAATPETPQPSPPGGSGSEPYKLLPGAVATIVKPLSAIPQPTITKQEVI
Sequence of X-box-binding protein 1 (Homo sapiens) (P17861 whole entry, looked up): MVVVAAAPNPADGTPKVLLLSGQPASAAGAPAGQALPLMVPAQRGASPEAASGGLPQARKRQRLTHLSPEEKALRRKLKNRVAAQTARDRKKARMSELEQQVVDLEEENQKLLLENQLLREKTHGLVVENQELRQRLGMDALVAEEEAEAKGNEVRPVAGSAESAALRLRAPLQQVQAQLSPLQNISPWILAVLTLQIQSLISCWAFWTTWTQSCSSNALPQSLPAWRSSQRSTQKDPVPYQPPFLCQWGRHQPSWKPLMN
Sequence of Oxysterols receptor LXR-beta (Homo sapiens) (P55055 whole entry, looked up, the tested form may be a part): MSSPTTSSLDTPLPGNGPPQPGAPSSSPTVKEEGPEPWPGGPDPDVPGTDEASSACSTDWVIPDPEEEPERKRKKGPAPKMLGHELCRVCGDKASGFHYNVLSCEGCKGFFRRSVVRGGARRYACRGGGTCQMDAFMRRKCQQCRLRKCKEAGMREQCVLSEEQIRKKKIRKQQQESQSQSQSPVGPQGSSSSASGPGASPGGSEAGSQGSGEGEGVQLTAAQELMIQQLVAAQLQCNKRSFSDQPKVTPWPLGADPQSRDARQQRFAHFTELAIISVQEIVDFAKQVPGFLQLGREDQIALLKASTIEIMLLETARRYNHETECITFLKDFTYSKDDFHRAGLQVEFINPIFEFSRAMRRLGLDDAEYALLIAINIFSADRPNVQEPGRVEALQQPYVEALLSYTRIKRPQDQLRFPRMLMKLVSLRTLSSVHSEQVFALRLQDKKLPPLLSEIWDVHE
Sequence of Nuclear respiratory factor 1 (Homo sapiens) (Q16656 whole entry, looked up): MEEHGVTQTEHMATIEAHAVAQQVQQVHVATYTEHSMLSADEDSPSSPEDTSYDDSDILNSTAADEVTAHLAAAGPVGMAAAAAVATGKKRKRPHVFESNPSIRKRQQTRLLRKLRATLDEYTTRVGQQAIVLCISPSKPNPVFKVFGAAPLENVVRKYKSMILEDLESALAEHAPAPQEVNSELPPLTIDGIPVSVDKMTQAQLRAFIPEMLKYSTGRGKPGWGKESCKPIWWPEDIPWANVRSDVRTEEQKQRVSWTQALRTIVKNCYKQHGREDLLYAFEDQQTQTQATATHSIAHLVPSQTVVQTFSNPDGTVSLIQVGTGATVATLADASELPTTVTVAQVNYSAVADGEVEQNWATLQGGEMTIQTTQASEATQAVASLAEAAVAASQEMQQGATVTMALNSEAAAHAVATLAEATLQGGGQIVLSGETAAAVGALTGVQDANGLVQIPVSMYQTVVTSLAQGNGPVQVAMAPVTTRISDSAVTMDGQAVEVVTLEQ
Sequence of Nuclear receptor subfamily 1 group I member 3 (Homo sapiens) (Q14994 whole entry, looked up, the tested form may be a part): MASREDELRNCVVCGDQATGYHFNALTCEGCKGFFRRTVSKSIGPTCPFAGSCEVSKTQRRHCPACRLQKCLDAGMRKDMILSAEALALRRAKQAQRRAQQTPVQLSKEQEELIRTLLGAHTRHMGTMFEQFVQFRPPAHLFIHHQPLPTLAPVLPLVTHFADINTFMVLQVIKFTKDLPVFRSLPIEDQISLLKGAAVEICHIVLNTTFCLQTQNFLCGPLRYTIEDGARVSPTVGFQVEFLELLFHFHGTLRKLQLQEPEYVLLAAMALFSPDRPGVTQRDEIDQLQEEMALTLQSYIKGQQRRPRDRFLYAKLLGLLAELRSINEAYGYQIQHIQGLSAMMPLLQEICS
Sequence of Nuclear receptor subfamily 4 group A member 2 (Homo sapiens) (P43354 whole entry, looked up): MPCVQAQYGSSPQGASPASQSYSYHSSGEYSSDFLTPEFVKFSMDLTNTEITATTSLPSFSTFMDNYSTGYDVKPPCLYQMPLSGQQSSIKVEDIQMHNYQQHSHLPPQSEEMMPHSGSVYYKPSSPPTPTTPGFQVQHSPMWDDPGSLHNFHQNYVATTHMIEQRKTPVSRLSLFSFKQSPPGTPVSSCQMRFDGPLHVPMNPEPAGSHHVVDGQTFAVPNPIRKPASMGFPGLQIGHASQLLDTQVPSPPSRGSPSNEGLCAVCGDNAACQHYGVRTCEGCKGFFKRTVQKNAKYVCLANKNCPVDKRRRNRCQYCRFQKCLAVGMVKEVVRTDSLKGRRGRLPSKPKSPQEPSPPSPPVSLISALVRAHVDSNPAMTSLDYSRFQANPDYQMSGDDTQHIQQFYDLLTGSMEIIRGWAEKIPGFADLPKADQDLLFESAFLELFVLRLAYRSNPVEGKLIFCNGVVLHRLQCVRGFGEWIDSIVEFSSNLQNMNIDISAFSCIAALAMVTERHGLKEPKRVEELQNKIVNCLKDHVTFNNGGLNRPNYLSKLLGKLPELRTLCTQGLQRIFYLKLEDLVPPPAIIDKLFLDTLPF
Sequence of Oxysterols receptor LXR-alpha (Homo sapiens) (Q13133 whole entry, looked up): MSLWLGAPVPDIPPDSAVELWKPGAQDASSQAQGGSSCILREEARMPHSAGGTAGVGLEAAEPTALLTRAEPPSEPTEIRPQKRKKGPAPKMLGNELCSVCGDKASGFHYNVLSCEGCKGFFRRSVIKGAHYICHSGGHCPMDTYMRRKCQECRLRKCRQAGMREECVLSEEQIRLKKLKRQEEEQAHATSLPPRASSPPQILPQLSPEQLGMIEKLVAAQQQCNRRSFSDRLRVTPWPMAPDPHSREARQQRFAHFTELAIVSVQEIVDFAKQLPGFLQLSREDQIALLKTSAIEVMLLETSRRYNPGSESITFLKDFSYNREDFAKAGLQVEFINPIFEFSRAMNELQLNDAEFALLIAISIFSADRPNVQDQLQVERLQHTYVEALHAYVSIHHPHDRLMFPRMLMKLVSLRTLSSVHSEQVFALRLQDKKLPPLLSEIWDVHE
Sequence of Transcriptional activator Myb (Homo sapiens) (P10242 whole entry, looked up): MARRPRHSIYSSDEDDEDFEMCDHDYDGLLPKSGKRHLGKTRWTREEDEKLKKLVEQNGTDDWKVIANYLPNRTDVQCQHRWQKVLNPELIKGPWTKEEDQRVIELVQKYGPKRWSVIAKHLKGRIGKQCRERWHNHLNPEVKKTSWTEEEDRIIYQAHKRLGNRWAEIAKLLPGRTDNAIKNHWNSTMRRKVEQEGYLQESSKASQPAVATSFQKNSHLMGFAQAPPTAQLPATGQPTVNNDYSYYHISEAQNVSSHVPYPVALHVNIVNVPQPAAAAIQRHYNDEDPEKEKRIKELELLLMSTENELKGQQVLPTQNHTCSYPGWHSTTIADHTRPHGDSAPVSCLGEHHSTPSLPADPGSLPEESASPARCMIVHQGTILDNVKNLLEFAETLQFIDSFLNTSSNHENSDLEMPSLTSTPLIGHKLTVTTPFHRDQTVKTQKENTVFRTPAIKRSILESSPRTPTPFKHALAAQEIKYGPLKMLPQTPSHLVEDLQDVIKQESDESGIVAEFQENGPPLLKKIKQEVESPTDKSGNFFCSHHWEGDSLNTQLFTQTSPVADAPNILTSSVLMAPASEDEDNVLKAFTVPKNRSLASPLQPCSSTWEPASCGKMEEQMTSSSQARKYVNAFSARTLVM
Sequence of Estrogen-related receptor gamma (Homo sapiens) (P62508 whole entry, looked up, the tested form may be a part): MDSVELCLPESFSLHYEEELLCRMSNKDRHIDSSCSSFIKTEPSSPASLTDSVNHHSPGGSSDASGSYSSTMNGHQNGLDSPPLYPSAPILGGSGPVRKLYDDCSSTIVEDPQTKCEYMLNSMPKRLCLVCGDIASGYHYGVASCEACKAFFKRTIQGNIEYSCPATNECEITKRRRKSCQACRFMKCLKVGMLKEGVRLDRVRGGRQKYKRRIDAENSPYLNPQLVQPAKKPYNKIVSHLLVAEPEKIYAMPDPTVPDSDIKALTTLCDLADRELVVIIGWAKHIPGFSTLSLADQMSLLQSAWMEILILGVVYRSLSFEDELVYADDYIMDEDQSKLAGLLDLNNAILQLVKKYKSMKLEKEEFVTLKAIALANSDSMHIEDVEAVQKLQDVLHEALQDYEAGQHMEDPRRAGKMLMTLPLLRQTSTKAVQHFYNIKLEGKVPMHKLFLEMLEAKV

CC(C)=CCC/C(C)=C\C#N
inactive: [1] | [2] | [3] | [4] | [5] | [6] | [7] | [8] | [9] | [10] | [11] | [12] | [13] | [14] | [15] | [16]

CCN(CCO)c1cccc(C)c1
inactive: [1] | [2] | [3] | [4] | [5] | [17] | [6] | [7] | [8] | [18] | [19] | [13] | [14] | [15] | [16]

CC(=O)OCc1ccco1
inactive: [1] | [2] | [3] | [4] | [5] | [17] | [6] | [18] | [9] | [11] | [12] | [13] | [15] | [16]

CC1OC1C1CCC2(C)OC2C1 (stereo not drawn)
inactive: [1] | [2] | [3] | [4] | [5] | [6] | [7] | [20] | [9] | [10] | [11] | [13] | [14] | [15] | [16]

C=CC(C)(CCC=C(C)C)OC(=O)CC(C)C (stereo not drawn)
inactive: [1] | [2] | [3] | [4] | [5] | [6] | [7] | [9] | [10] | [13] | [14] | [15] | [16]
